D1 antag = blocks dopamine activation of the human D1 receptor | P21728 | HEK293 TREx D1 cells, calcium flux, dopamine EC80; hits give low values | activity change, negative = inhibition, % at 10 µM | actives 3.2% (n = 360,000); in the data active = activity change below about -30%; note: % is set by controls: 0 for no effect and ±100 for the full control effect
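Kinetic fluorescence of a calcium dye serves as the read-out. D1-expressing Hek293 Trex cells, induced overnight at 30 C, are exposed to compound for 180 s before an EC80 dopamine addition, then read 180 s further.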
D1 PAM = potentiators of human D1 dopamine receptor; P21728; HEK293 TREx D1 cells, calcium flux, dopamine EC20 potentiation; potentiation, % at 10 µM; actives 0.036% (n = 360,000); in the data active = potentiation above about 30%; note: 0% is about no effect
TRHR PAM = allosterically enhances the human TRH receptor. TRHR cells, fluo-8 calcium fluorescence, EC20 TRH enhancement. enhancement, % at 2 µM. actives 0.66% (n = 360,000); in the data active = enhancement above about 30%; note: 0% is about no effect
Target sequence (P34981 whole entry, looked up): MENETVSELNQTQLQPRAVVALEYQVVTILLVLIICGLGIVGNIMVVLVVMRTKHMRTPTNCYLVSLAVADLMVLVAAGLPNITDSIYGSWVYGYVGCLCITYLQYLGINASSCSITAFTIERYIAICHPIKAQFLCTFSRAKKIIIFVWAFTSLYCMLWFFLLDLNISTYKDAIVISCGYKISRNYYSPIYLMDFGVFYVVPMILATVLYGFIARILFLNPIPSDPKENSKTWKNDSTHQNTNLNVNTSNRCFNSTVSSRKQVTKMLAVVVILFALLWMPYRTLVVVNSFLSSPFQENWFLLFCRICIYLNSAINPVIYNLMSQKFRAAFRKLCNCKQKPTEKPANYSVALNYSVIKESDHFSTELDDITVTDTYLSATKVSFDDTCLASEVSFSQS
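TRHR-expressing cells loaded with fluo-8 calcium dye were read kinetically (ex 480/em 530) during compound addition, then stimulated with an EC20 of TRH (10 nM final). Enhancement of the Gq-mediated intracellular calcium response was scored.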
TRHR agonist = TRH receptor (human) agonism. P34981. TRHR cells, calcium flux fluo-8, FDSS agonist mode. activation, % at 2 µM. actives 0.18% (n = 360,000). AID 493084; note: 0% is about no effect
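Read-out: compound-evoked intracellular calcium rise in TRHR cells, fluo-8 dye, kinetic FDSS fluorescence at 1 s/cycle following a 10-cycle baseline. Cells cultured overnight before dye loading (30 min–1.5 h, RT).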
D1 ag = agonists of human D1 dopamine receptor | HEK293 T-REx D1 cells, calcium flux, agonist mode | activation, % at 2 µM | actives 1% (n = 360,000) | AID 504660; note: 0% is about no effect
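Agonism was scored from calcium flux recorded over 180 s (1 read/s) after pintool compound addition, following a 10-cycle baseline. Cells were inducible force-coupled HEK293 TREx D1, plated overnight at 30 C and loaded with no-wash calcium dye.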
Starred values were filed as active, the others as inactive; . = no result given. The list is not random: actives were taken first. Their share in the collection is about 4.7%. Cut-off read from the data, not from the text of the source, unless noted: active = activation above about 30%; inactive = the rest.

SMILES | D1 antag | D1 PAM | TRHR PAM | TRHR agonist | D1 ag
Cc1cc(OCc2ccc(C(=O)n3cccn3)o2)ccc1Cl | -3 | -9 | 12 | -1 | 7
CCN(CC)c1ccc2ccc(=O)oc2c1 | -6 | -1 | 0 | 0 | 1
CC1=C(C(=O)NC2CCCc3c2cnn3-c2cccc(C)c2C)OCCO1 (stereo not given) | -15 | -8 | -3 | 0 | 18
N#C/C(=C(O)\C=C\c1ccccc1)c1nc2ccccc2[nH]1 | -31* | -16 | 6 | 1 | 3
CC(C)OC(=O)CSc1nc2ncccc2[nH]1 | -3 | 1 | -2 | 1 | 6
Cc1ccc2c(CC(=O)OC(C)C(=O)NCc3ccc4c(c3)OCO4)coc2c1 (stereo not given) | -32* | -3 | 3 | 0 | 9
Cn1nc(C(F)(F)F)cc1-c1ccc(S(N)(=O)=O)s1 | -13 | 2 | 5 | -2 | 6
COc1ccccc1NC(=O)c1ncn(-c2ccccc2)n1 | -14 | 0 | -3 | -1 | 1
O=C(CCNC(=O)Cn1ccc2ccccc2c1=O)NCCN1CCN(c2cccc(Cl)c2)CC1 | 2 | -4 | 3 | 0 | 2
CC(C(=O)N(C)C1CCS(=O)(=O)C1)N1C(=O)/C(=C/c2ccc(F)cc2)SC1=S (stereo not given) | -42* | -5 | -6 | 4 | 12
CCCCn1c(N)c(N(CC(C)C)C(=O)c2oc3ccc(OCC)cc3c2C)c(=O)[nH]c1=O | 1 | -3 | 5 | 0 | 2
CCOC(=O)Cn1nc(C)cc1NC(=O)c1ccncc1 | -2 | -1 | 34* | 0 | 5
O=C(COc1ccc(S(=O)(=O)NC2CCCCC2)cc1)NC1CCCC1 | -43* | -2 | 1 | -1 | 4
COc1cc(Br)c(C(=O)c2nccc3cc(OC)c(OC)cc23)cc1OC | -31* | -6 | -2 | 0 | 1
CCN(CC)S(=O)(=O)c1ccc2c(c1)N(CC(=O)N1CCN(c3cccc(C)c3)C(C)C1)C(=O)CO2 (stereo not given) | 9 | 5 | -10 | 0 | -1
O=C(CNC(=O)c1ccccc1)N[C@H](C(=O)Nc1cc(C(F)(F)F)ccc1Cl)c1ccccc1 | 7 | -2 | -2 | -1 | 4
CCc1cc(=O)oc2cc(C)cc(OCC(=O)N3CCC(C(=O)NC(C)C)(c4ccccc4)CC3)c12 | -38* | -8 | -22 | 0 | 1
COc1ccc(NC(=O)CCN2CCN(S(=O)(=O)c3ccc(C(C)C)cc3)CC2)cc1 | -3 | 0 | 2 | -2 | -1
COC(=O)c1ccc(COn2nnc3ccccc32)cc1 | -35* | -5 | -5 | -1 | 4
O=C(CC1C(=O)N(c2ccccc2)C(=O)N1CCC1=CCCCC1)Nc1ccc(F)cc1 (stereo not given) | 1 | -4 | -3 | 0 | 2
COc1ccc(S(=O)(=O)N(CC(=O)NCCSCc2ccccc2)c2ccc(C)cc2)cc1 | -16 | 2 | -11 | 6 | 32*
COc1ccc(CCC(=O)Nc2cccc(Cl)c2)cc1 | -45* | -8 | 3 | 0 | 11
CCOC(=O)C1CCN(Cc2ccc(O)c3ncccc23)CC1 | -42* | -1 | 11 | 0 | 0
O=C(Nc1ccc(Br)cc1)c1cccc(N2C(=O)C3C4CCC(C4)C3C2=O)c1 (stereo not given) | -39* | -6 | 1 | -1 | 6
Cc1ccc(NC(=O)C[n+]2ccn(C3=C([O-])c4ccccc4C3=O)c2)cc1 | -41* | -5 | 4 | 0 | 2
SMILES | D1 antag | D1 PAM | TRHR PAM | TRHR agonist | D1 ag
Cc1cc(Br)ccc1NC(=O)c1ccc(NS(=O)(=O)c2c(C)noc2C)cc1 | -5 | -1 | 10 | -1 | 0
O=C(Nc1nc(-c2cc3ccccc3oc2=O)cs1)c1ccco1 | -64* | -8 | 1 | 0 | -1
C#CCOCCOCCOCCNc1nc(N2CCN(C(=O)CCCCCCCCCCNC(=O)[C@H]([C@@H](C)CC)n3cc(CCCCCN)nn3)CC2)nc(N2CCN(C(=O)CCCCCCCCCCNC(=O)[C@H](CO)n3cc(CCCCCN)nn3)CC2)n1 | 92 | 23 | 1 | 1 | 50*
CCN(CC)S(=O)(=O)c1ccc2c(c1)N(CC(=O)Nc1ccc(F)cc1F)C(=O)C1CCCN21 (stereo not given) | -32* | 1 | 1 | 0 | 3
CC(c1nnc(SCC(=O)c2c(N)n(C3CC3)c(=O)[nH]c2=O)n1-c1ccc(F)cc1)N(C)C (stereo not given) | -2 | -4 | -11 | 1 | 1
Cc1ccc(Cn2cccc2C2=NC(C)CO2)cc1 (stereo not given) | -2 | -4 | 6 | -1 | 1
CCOC(=O)CN1C(=O)NC(C)(c2ccc(OC(F)F)cc2)C1=O (stereo not given) | -2 | 6 | 18 | 3 | 15
Cc1ccc2c(c1)C1CN(C)CCC1N2Sc1ccccc1[N+](=O)[O-] (stereo not given) | -95* | -8 | -1 | 1 | 20
Cc1nn(C(C)C(=O)NCC2CCCO2)c(=O)c2cc3occc3n12 (stereo not given) | -33* | -9 | 5 | 1 | 0
Cc1ccc(C)c(Nc2nnc(-c3ccc(C)c(S(=O)(=O)N4CCN(C)CC4)c3)c3ccccc23)c1 | -31* | 1 | 0 | 0 | -3
CCCCSCCCNC(=O)c1cn(CC)c2ccc(S(=O)(=O)N3CCCCCC3)cc2c1=O | -2 | 4 | -3 | 2 | 8
COc1cc(C(=O)NNC(=S)NC(=O)c2ccc(F)cc2)cc(OC)c1OC | -4 | -3 | 8 | 0 | 44*
O=C(COC(=O)C1CCN(c2ccc(C(F)(F)F)cn2)CC1)Nc1ccc(Cl)cc1 | -22 | -13 | 3 | 2 | 11
CCC(Sc1nc2ccccc2c2nc(CCc3c(C)n[nH]c3C)nn12)C(=O)Nc1ccc(OC)cc1 (stereo not given) | 17 | 1 | -4 | 0 | 1
CCS(=O)(=O)Nc1cccc(C2=NN(C(C)=O)C(c3cccs3)C2)c1 (stereo not given) | -47* | -3 | 9 | 0 | 3
Cc1ccc(NC(=O)CSc2nc(=O)n(Cc3ccco3)c3c2CCC3)cc1F | . | -2 | -6 | 0 | 1
O=C(O)c1ccc(-c2ccc(/C=N/Nc3ccc([N+](=O)[O-])cc3)o2)cc1 | 5 | 0 | 36* | 123* | 151*
COc1cc(/C=C2\SC(=S)N(NC(=O)c3cccnc3)C2=O)ccc1O | -1 | -1 | 1 | 13 | 14
COc1ccc(NC(=O)N2CCN(c3ccc([N+](=O)[O-])cc3)CC2)cc1 | 2 | -3 | -10 | 0 | 4
CN(CC1CCOCC1)C(=O)CC1C(=O)NCCN1Cc1cccc(C(F)(F)F)c1 (stereo not given) | -77* | 6 | 14 | 0 | 2
COc1cccc(N2CCN(C(=O)c3ccc(N4C(=O)NC5CC4(C)Oc4ccccc45)cc3)CC2)c1 (stereo not given) | 8 | -9 | -8 | 0 | 1
COc1ccc(OC)c(-c2cc(C(=O)Nc3c(C)nn(Cc4ccccc4)c3C)no2)c1 | -44* | 1 | -2 | -1 | 4
CCOC(=O)CNC(=O)Nc1cc(C(=O)NCc2ccc(C(C)C)cc2)ccc1N1CCCC1 | 0 | -1 | 7 | -1 | 2
OCCCc1nc2n(n1)C(c1cccs1)C=C(c1ccccc1)N2 (stereo not given) | 1 | . | -2 | 41* | 34*
CC(=O)OCC1(C)CN(c2ccccc2)N(C(=O)c2ccc(C(C)(C)C)cc2)C1=O (stereo not given) | -64* | -6 | -4 | 0 | 1
CC1=NNC(=O)/C1=C\c1cn(-c2ccccc2)nc1-c1ccc(F)cc1 | -54* | -7 | -18 | 3 | 2
COCCCNCCOCCOc1ccc(Cl)cc1C(C)(C)C | 14 | -7 | 3 | 3 | 38*
